Data from PubChem BioAssay AID504340 (NMMLSC, 2011).
Unmarked numbers belong to inactive results. The source made the active and inactive calls.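 How the source made its calls: active means GFP response above 150% of the DMSO control; inconclusive means Under 70 cell events counted for a yeast strain; inactive means the rest.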

Test: yeast TOR pathway CIT2-GFP reporter retest – flow cytometry, third cherry pick, single plex, confirmation (AID 504340);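 further: median GFP fluorescence over all cells with no mother versus daughter split; sample signal as a ratio to the plate DMSO mean so 100% equals DMSO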
Details: S. cerevisiae CIT2-GFP strain, 3 h, at 10 µM, hits give high values
In the case of `COc1ccccc1Nc1nc(NCC(C)C)nc(N)c1[N+](=O)[O-]`, the GFP response vs DMSO is reported as 114%. With `COC1=C/C(=C/c2c(N)n3cc(C)sc3nc2=O)C=CC1=O` the GFP response vs DMSO was 124%. With `COCCCNc1nc(N)c([N+](=O)[O-])c(Nc2ccccc2OC)n1` the GFP response vs DMSO was 107%. `CC(=O)Nn1cnc2c(c1=O)C1(CCCCC1)Cc1ccccc1-2` gave a GFP response vs DMSO of 112%. With `C/C(=C\C(=O)c1ccc(Cl)cc1)Nc1ccc(Br)cc1` the GFP response vs DMSO was 104%. Molecule `CC1=CN2C(=N)/C(=C/c3ccc(C)o3)C(=O)N=C2S1` has a GFP response vs DMSO of 112%. `Nc1cc(C(=O)O)c(N)c2c1C(=O)c1ccccc1C2=O` gave a GFP response vs DMSO of 94.5%. For `C[n+]1cccc2cccc([O-])c21`, the GFP response vs DMSO was 103%. In the case of `O=C(Nc1ccc(-c2nc3ccccc3o2)cc1)c1cccnc1`, the GFP response vs DMSO is reported as 96.1%. Work on `OCCNc1ncnc2ccc(Br)cc12` yielded a GFP response vs DMSO of 109%. `COc1ccccc1OCc1cc(C(=O)N2CCN(C)C(c3ccccc3)C2)no1` (centres undefined) gave a GFP response vs DMSO of 103%. `Oc1c(Cl)cc(Cl)c2cccnc12` gave a GFP response vs DMSO of 142%. With `Cn1c(NCCO)nc2c(c1=O)C1(CCCCC1)Cc1ccccc1-2` the GFP response vs DMSO was 116%. For `COc1cccc2c(=O)c(C(=O)O)c[nH]c12`, the GFP response vs DMSO was 99.3%. With `OCc1ccnc2c(O)cccc12` the GFP response vs DMSO was 94.5%. With `O=c1cc(C(F)(F)F)[nH]c2c(OC(F)(F)F)cccc12` the GFP response vs DMSO was 107%. In the case of `Cn1cccc1C(=O)Nc1nc(-c2ccccn2)cs1`, the GFP response vs DMSO is reported as 106%. `Cc1cccc(N/C=C/C(=O)c2ccc(Cl)cc2)c1` gave a GFP response vs DMSO of 97.7%. With `C=CCNc1nc(N)c([N+](=O)[O-])c(Nc2ccccc2OC)n1` the GFP response vs DMSO was 127%. Molecule `CS(=O)(=O)c1nc(-c2ccc(F)cc2)cc(C(F)(F)F)n1` has a GFP response vs DMSO of 107%. `CCOC(=O)CS(=O)(=O)c1nc(-c2ccccc2)cc(C(F)(F)F)n1` showed a GFP response vs DMSO of 111%. For `Cc1cccc(Nc2cc(=O)[nH]c(=O)[nH]2)c1`, the GFP response vs DMSO was 94.5%. In the case of `Cc1ccc(NN2C(=O)C=C(c3ccccc3)C2=O)cc1`, the GFP response vs DMSO is reported as 151% (active). For `CC(=O)NCCOc1cccc2cccnc12`, the GFP response vs DMSO was 104%. In the case of `COc1cc(=O)n(C)c2c(O)cccc12`, the GFP response vs DMSO is reported as 92.8%. `COc1cccc2c(O)cc(=O)n(C)c12` showed a GFP response vs DMSO of 103%. `O=C(Nc1ccccc1)O/N=C1/CCCc2occc21` gave a GFP response vs DMSO of 103%. For `Cn1c(NCCCO)nc2c(c1=O)C1(CCCCC1)Cc1ccccc1-2`, the GFP response vs DMSO was 117%. For `Nc1ccc(O)c2c1C(=O)c1ccccc1C2=O`, the GFP response vs DMSO was 107%. With `Nc1ncnc(Nc2cc(Cl)cc(Cl)c2)c1[N+](=O)[O-]` the GFP response vs DMSO was 97.7%. In the case of `O=C1c2ccccc2C(=O)c2c1cccc2N(CCO)CCO`, the GFP response vs DMSO is reported as 92.8%. Work on `O=C(N/N=C/c1ccccc1O)c1cccc2ccccc12` yielded a GFP response vs DMSO of 92.8%. `CC(=O)CC(=O)Nc1ccc(C(N)=O)cc1` gave a GFP response vs DMSO of 106%. `Cc1ccc2c(C)ccc(O)c2n1` showed a GFP response vs DMSO of 106%. `COc1ccc(OC)c2c(=O)cc(C(=O)O)[nH]c12` showed a GFP response vs DMSO of 111%. For `COc1ccccc1-c1cc(C(F)(F)F)nc(S(C)(=O)=O)n1`, the GFP response vs DMSO was 106%. For `Oc1c(Br)cc(Br)c2cccnc12`, the GFP response vs DMSO was 189% (active). In the case of `CC(=O)NC(C)c1cc(Cl)c2cccnc2c1O` (centres undefined), the GFP response vs DMSO is reported as 97.7%. In the case of `Cc1ccc(Nc2cc(=O)[nH]c(=O)[nH]2)cc1Cl`, the GFP response vs DMSO is reported as 99.3%.
